Laboratory results reported in PubChem BioAssay (NCI).
This is part of a sample that, as a whole, favours compounds with a hit. Of some 83,000 tested, about 20% had one in any assay.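 Results are percent growth after 48 hours of single-concentration exposure. 100 means growth as in untreated cells, lower positive values show inhibition; negative values down to -100 show cell death.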 Values without a mark were called inactive. Active and inactive are the calls of the source. The calls were made as follows: active = growth percent below 10; inactive = the rest.

Key:
Experiment in all cases: NCI-60 one-dose screen, 48 h (100 = growth as untreated, 0 = no growth, -100 = all killed)
Conditions in all cases: 10 µM unless noted
[1] = tested on: T-47D breast
[2] = tested on: BT-549 breast
[3] = tested on: MDA-MB-435 melanoma
[4] = tested on: SW-620 colon
[5] = tested on: HCT-116 colon
[6] = tested on: HCC-2998 colon
[7] = tested on: KM12 colon
[8] = tested on: MCF7 breast

With `COC(OC)C1(c2ccccc2)NC(=O)NC1=O` (stereo not given) the growth [1] was 106%, the growth [2] was 114% and the growth [3] was 111%. For the same compound, the growth [4] was 109%, the growth [5] was 99.4% and the growth [6] was 101%. For the same compound, the growth [7] was 115%.
`Cc1cc(Nc2ccc(Cl)c(Cl)c2)nc(N)n1` was tested, and the growth [1] was 79.5%, the growth [2] was 94.4% and the growth [3] was 98.3%. The growth [4] was 97.7%, the growth [5] was 86.4% and the growth [6] was 113%. For the same compound, the growth [7] was 91.3%.
`COc1cc(NS(C)(=O)=O)ccc1Cc1c2ccccc2nc2ccccc12` was tested, and the growth [1] was 33.5%, the growth [2] was -13.9% (active) and the growth [3] was 51.1%. The growth [4] was 26.6%, the growth [8] was 28% and the growth [5] was 0.0983% (active). For the same compound, the growth [7] was 11.1%.
For `c1ccc2c(c1)Oc1cccnc1-n1nccc1-2`, the growth [1] was 105%, the growth [2] was 101% and the growth [3] was 107%. The growth [4] was 102%, the growth [5] was 104% and the growth [6] was 110%. For the same compound, the growth [7] was 100%.
`C#C[C@H](O)/C=C/CCCCCCC#C[C@H](O)CC[C@@H](O)C#CCCCCCC/C=C/[C@@H](O)C#C` showed a growth [1] of 76%, a growth [2] of 93.9% and a growth [3] of 92.5%. The growth [4] was 71.9%, the growth [5] was 57.3% and the growth [6] was 95.2%. The growth [7] was 93.2%.
In the case of `CC(C)(C)NC(C1=CC(C)(C)c2ccccc2C1=O)c1ccccc1` (stereo not given), the growth [1] is reported as -71.8% (active), the growth [2] is reported as -32.9% (active) and the growth [3] is reported as -25.4% (active). For the same compound, the growth [4] was -82.3% (active), the growth [5] was -99.5% (active) and the growth [6] was -31.3% (active). For the same compound, the growth [7] was -29.2% (active).
Work on `O=C(O)c1ccc2nc(-c3ccc(OCCCCCOc4ccc(-c5nc6ccc(C(=O)O)cc6[nH]5)cc4)cc3)[nH]c2c1` yielded a growth [1] of 51.2%, a growth [2] of 130% and a growth [3] of 189%. The growth [4] was 57.1%, the growth [5] was 88.6% and the growth [6] was 16.4%. For the same compound, the growth [7] was 98.6%.
In the case of `CCC(C)Nc1ccc(N)cc1` (stereo not given), the growth [1] is reported as 16.2%, the growth [2] is reported as 31.7% and the growth [3] is reported as 12.7%. The growth [4] was 29.9%, the growth [5] was -34.8% (active) and the growth [6] was 28.4%. For the same compound, the growth [7] was 8.28% (active).
`S=c1[nH]nc(Cn2c3ccccc3c3ccncc32)o1` showed a growth [1] of 96%, a growth [2] of 105% and a growth [3] of 102%. For the same compound, the growth [4] was 104%, the growth [5] was 102% and the growth [6] was 106%. The growth [7] was 102%.
With `CCCCCCCCCCCCCCCCCCNCc1ccc(Cl)cc1` the growth [1] was 9.34% (active), the growth [2] was 38.5% and the growth [3] was -80.3% (active). The growth [4] was -75.8% (active), the growth [5] was -74.5% (active) and the growth [6] was -82.8% (active). The growth [7] was -77.2% (active).
`COc1cc([C@@H]2c3cc4c(cc3C(OC3O[C@@H]5COC(C)O[C@H]5[C@H](O)[C@H]3O)C3COC(=O)[C@@H]32)OCO4)cc(OC)c1O` (stereo not given in full) was tested, and the growth [1] was 23.9%, the growth [2] was 31.4% and the growth [3] was 50%. It also gave a growth [4] of 35.6%, a growth [5] of 41.7% and a growth [6] of 38.7%. It also gave a growth [7] of 42.1%.
With `O=C(Nc1cccc(-n2ccc3c(NC(=O)c4ccccc4)nccc32)c1)Nc1ccc(Cl)c(C(F)(F)F)c1` the growth [1] was 54.3%, the growth [2] was -5.15% (active) and the growth [3] was -15.4% (active). For the same compound, the growth [4] was 25.2%, the growth [5] was 3.34% (active) and the growth [6] was 17.2%. For the same compound, the growth [7] was -16.4% (active).
`COC(=O)c1ccc(NC(N)=NCC(C)(C)COc2ccc(C(F)(F)F)cc2)nc1` was tested, and the growth [1] was 28.7%, the growth [2] was 66.5% and the growth [3] was 58.3%. For the same compound, the growth [4] was 27.3%, the growth [5] was 0.764% (active) and the growth [6] was 2.3% (active). For the same compound, the growth [7] was 46.7%.
In the case of `OCc1cnccc1NC12CC3CC(CC(C3)C1)C2`, the growth [1] is reported as 89.4%, the growth [2] is reported as 110% and the growth [3] is reported as 105%. It also gave a growth [4] of 103%, a growth [8] of 101% and a growth [5] of 99.6%. The growth [7] was 103%.
With `O=C(O)c1ccc(-n2cc(/C=N/Nc3ccc(Cl)cc3)c(-c3ccc(F)c(F)c3)n2)cc1` the growth [1] was 65.9%, the growth [2] was 70% and the growth [3] was 86.5%. It also gave a growth [4] of 61.3%, a growth [8] of 46.5% and a growth [5] of 47.5%. For the same compound, the growth [7] was 69.2%.
With `O=C(Nc1ccc(-n2cc(-c3ccncc3)c(-c3ccc(O)c(Cl)c3)n2)cc1)c1cc(C(F)(F)F)cc(C(F)(F)F)c1` the growth [1] was 60.7%, the growth [2] was 53.3% and the growth [3] was 45.9%. For the same compound, the growth [4] was 76.2%, the growth [8] was 58% and the growth [5] was 40.3%. It also gave a growth [7] of 42.3%.
With `CCOC(=O)c1noc2c1CCc1cn(Cc3cc(OC)cc(OC)c3)cc1-2` the growth [1] was 94.7%, the growth [2] was 91.5% and the growth [3] was 103%. The growth [4] was 103%, the growth [5] was 92.3% and the growth [6] was 88.9%. The growth [7] was 100%.
`Cc1cc(O[C@@H]2O[C@@H](C)[C@H](O)[C@@H](O)[C@H]2O)c2c3c(c(O[C@@H]4O[C@@H](C)[C@H](O)[C@@H](O)[C@H]4O)cc2c1)C(=O)c1c(O)cccc1C3=O` was tested, and the growth [1] was 56.6%, the growth [2] was 6.47% (active) and the growth [3] was 92.8%. For the same compound, the growth [4] was 93.4%, the growth [8] was 81% and the growth [5] was 81%. For the same compound, the growth [7] was 86.8%.
For `COc1cc(-c2nc(SCC(=O)Nc3ccc(C(C)=O)cc3)[nH]c(=O)c2C#N)cc(OC)c1OC`, the growth [1] was 35.9%, the growth [2] was 36.8% and the growth [3] was -46.1% (active). For the same compound, the growth [4] was 25.8%, the growth [5] was 3.92% (active) and the growth [6] was 21%. The growth [7] was 16.8%.
In the case of `N#CC1=C(N)Oc2c(ccc3ccccc23)C1c1cc(=O)oc2ccc(Cl)cc12` (stereo not given), the growth [1] is reported as 47.7%, the growth [2] is reported as 49% and the growth [3] is reported as -43.2% (active). For the same compound, the growth [4] was 29.6%, the growth [8] was 19.7% and the growth [5] was 12.7%. For the same compound, the growth [7] was 21.5%.
`c1ccc([Se]CCCN2CCN(CCC[Se]c3ccccc3)CC2)cc1` was tested, and the growth [1] was 111%, the growth [2] was 125% and the growth [3] was -44.2% (active). It also gave a growth [4] of 101%, a growth [5] of 74.5% and a growth [6] of 115%. The growth [7] was 109%.
With `CCN(CC)CCNCC(O)Cc1ccc(OC)cc1` (stereo not given) the growth [1] was 91.5%, the growth [2] was 83.9% and the growth [3] was 108%. For the same compound, the growth [4] was 103%, the growth [8] was 103% and the growth [5] was 82.4%. It also gave a growth [7] of 106%.
`CC(C)(CCN=C(N)Nc1ccccn1)c1ccc(C(F)(F)F)cc1` was tested, and the growth [1] was -29.7% (active), the growth [2] was 32.2% and the growth [3] was 18.7%. For the same compound, the growth [4] was -11.2% (active), the growth [5] was -45% (active) and the growth [6] was -25.1% (active). For the same compound, the growth [7] was 13.5%.
With `CCc1c(C)c2cc(-n3c(-c4ccc(OC)cc4)csc3=N)c(O)c(C)c2oc1=O` the growth [1] was -0.0975% (active), the growth [2] was 5.21% (active) and the growth [3] was 0.357% (active). The growth [4] was 22.9%, the growth [5] was 8.8% (active) and the growth [6] was 36.2%. For the same compound, the growth [7] was 12.7%.
For `O=C(Nc1cccc([N+](=O)[O-])c1)Nc1cccc([N+](=O)[O-])c1`, the growth [1] was 6.88% (active), the growth [2] was 50.5% and the growth [4] was 45.4%. The growth [8] was 20.7%, the growth [5] was 37.3% and the growth [6] was 45.2%. For the same compound, the growth [7] was 27.7%.
For `C[C@H]1C=C(C[C@@H](O)CC#CC#CCCCCC[C@@H](O)[C@H]2CCC(=O)O2)C(=O)O1`, the growth [1] was 92.8%, the growth [2] was 112% and the growth [4] was 103%. The growth [8] was 115%, the growth [5] was 83.2% and the growth [6] was 105%. It also gave a growth [7] of 110%.
For `O=C(O)c1cn(C2CC2)c2cc(N3CCN(C(=O)CSc4nc(NS(=O)(=O)c5ccccc5)cc(=O)[nH]4)CC3)c(F)cc2c1=O`, the growth [1] was 116%, the growth [2] was 99% and the growth [3] was 90.1%. The growth [4] was 99.9% and the growth [7] was 91.6%.
`CC(NCCC(c1ccccc1)c1ccccc1)c1ccccc1` (stereo not given) was tested, and the growth [1] was 109%, the growth [2] was 83.1% and the growth [4] was 36.7%. For the same compound, the growth [8] was 74.8%, the growth [5] was 42.8% and the growth [6] was -31.1% (active). The growth [7] was 41.5%.
`C=CCn1c(SCC(=O)Nc2ccc(/C(C)=N\O)cc2)nnc1-c1cc(-c2ccc(OC)cc2)nc2ccccc12` was tested, and the growth [1] was -4.63% (active), the growth [2] was 35.6% and the growth [3] was 46.1%. It also gave a growth [4] of 39.4%, a growth [6] of 45.8% and a growth [7] of 29%.
In the case of `c1ccc(OCC[P+](c2ccccc2)(c2ccccc2)c2ccccc2)cc1`, the growth [1] is reported as 6.07% (active), the growth [2] is reported as 19.6% and the growth [4] is reported as 18.3%. The growth [8] was 20%, the growth [5] was 15.6% and the growth [6] was 5.3% (active). For the same compound, the growth [7] was 14.9%.
With `Cc1cccc(Cc2cnc(NC(=O)CCc3ccc(C)o3)s2)c1` the growth [1] was 76.9%, the growth [2] was 5.79% (active) and the growth [4] was 30%. It also gave a growth [8] of 12.4%, a growth [5] of 11.5% and a growth [6] of 23.7%. It also gave a growth [7] of 12.6%.
Compound `O=C(NNC(=O)c1ccc([N+](=O)[O-])cc1)c1ccc([N+](=O)[O-])cc1` has a growth [1] of 92%, a growth [2] of 89.8% and a growth [4] of 106%. For the same compound, the growth [8] was 90.4%, the growth [5] was 84.6% and the growth [6] was 104%. For the same compound, the growth [7] was 105%.
`CCCOC(=O)c1ccc([N+](=O)[O-])o1` was tested, and the growth [1] was 114%, the growth [2] was 127% and the growth [3] was 107%. It also gave a growth [4] of 97.2%, a growth [5] of 105% and a growth [7] of 101%.
In the case of `O=C(Cn1c2ccccc2c2ccncc21)N/N=C\c1ccc2ccccc2c1`, the growth [1] is reported as 35%, the growth [2] is reported as 52.5% and the growth [3] is reported as 24.5%. The growth [4] was 26.4%, the growth [5] was -41.7% (active) and the growth [7] was 36%.
`CC(C)NCC(O)COc1ccc(CC(N)=O)cc1` (stereo not given) showed a growth [1] of 98.9%, a growth [2] of 96.7% and a growth [4] of 100%. For the same compound, the growth [8] was 98.1%, the growth [5] was 99.2% and the growth [6] was 106%. It also gave a growth [7] of 106%.
